Laboratory results as given in PubChem BioAssay (NCATS).
Results filed as inconclusive are left out. Starred links: 1 amine or outer side, 2 acyl side, 3 side chain; linkers in the order of their positions; H or OH if unused. Positions of bridges follow the written chain, without caps; N, C: chain ends. Non-standard residues stand in square brackets, D forms with d. Residues, ends and D or L forms follow the SMILES beside them. Chains are numbered I, II in the order given. Actinocin(9to1) = Cc1c2oc3c(C)ccc(C(=O)[*:1])c3nc-2c(C(=O)[*:2])c(N)c1=O; NMeV = CN[CH](C(=O)O)C(C)C; Sar = CNCC(=O)O

assay: qHTS for identification of novel therapeutic agents for treatment of microphthalmiaassociated transcription factor (MiT) renal cell carcinoma (RCC) (AID 1963991); details: TFE3-RCC viability, CellTiter-Glo, 48 h; measured here: UOK145 Z-AUC; stronger effect = lower value
How it was run: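 Viability of three TFE3-fusion renal carcinoma lines measured by CellTiter-Glo after 48 h treatment with each of 1912 compounds at 11 concentrations. Responses scaled between DMSO (100%) and empty wells (0%) before curve fitting.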

SMILES | z-score
Cc1cc(O)c2c(c1)C(=O)c1cccc(O)c1C2=O | 0.0822
Cn1cc(-c2ccc3ncc(Cc4ccc5ncccc5c4)n3n2)cn1 | -0.113
CC(C(C)N1CC(=O)NC(=O)C1)N1CC(=O)NC(=O)C1 (centres undefined) | -0.193
CC(C)N(CC[C@H](c1ccccc1)c1cc(CO)ccc1O)C(C)C | 0.832
C=C1CCC2[C@](C)(CO)C(O)CC[C@]2(C)C1CC=C1C(=O)OCC1O (some centres undefined) | 1.09
Nc1nc(=O)n([C@H]2CSC(CO)O2)cc1F (some centres undefined) | 0.298
CC(=O)OCC(=O)[C@@]1(O)CC[C@H]2[C@@H]3CCC4=CC(=O)CC[C@]4(C)[C@@H]3C(=O)C[C@@]21C | 0.581
CCCCCCCCCCCCCCCC(=O)OC[C@@H](NC(=O)C(Cl)Cl)[C@H](O)c1ccc([N+](=O)[O-])cc1 | 0.929
Cc1onc(-c2ccccc2)c1C(=O)N[C@@H]1C(=O)N2[C@@H](C(=O)O)C(C)(C)S[C@@H]12 | 1.83
CC(=O)NC(CS)C(=O)O (centres undefined) | 0.159
OC[C@H]1OC(O)C[C@@H](O)[C@H]1O (some centres undefined) | -0.0329
C[N+]1(C)[C@@H]2C[C@@H](OC(=O)C(O)(c3cccs3)c3cccs3)C[C@H]1[C@@H]1O[C@@H]12 | 0.677
COC(=O)[C@@H]1CC2=CC(=O)CC[C@]2(C)[C@@]23O[C@@H]2C[C@@]2(C)[C@H](CC[C@@]24CCC(=O)O4)[C@@H]13 | 0.45
C#C[C@]1(O)CC[C@@H]2[C@@H]3CCC4=CC(=O)CC[C@@H]4[C@H]3CC[C@@]21CC | -0.174
CCCNS(=O)(=O)Nc1ncnc(OCCOc2ncc(Br)cn2)c1-c1ccc(Br)cc1 | 0.601
CC(=O)N[C@@H]1[C@H](O[C@@H]2c3ccc(c(Cl)c3)Oc3cc4cc(c3O[C@H]3O[C@H](CO)[C@@H](O)[C@H](O)[C@H]3NC(=O)CCCCCCCC(C)C)Oc3ccc(cc3Cl)C[C@H]3NC(=O)[C@H](N)c5ccc(O)c(c5)Oc5cc(O)cc(c5)[C@H](NC3=O)C(=O)N[C@H]4C(=O)N[C@H]3C(=O)N[C@@H]2C(=O)N[C@@H](C(=O)O)c2cc(O)cc(O[C@H]4O[C@H](CO)[C@@H](O)[C@H](O)[C@H]4O)c2-c2cc3ccc2O)O[C@H](CO)[C@@H](O)[C@@H]1O | 0.292
Cc1c2oc3c(C)ccc(C(=O)NC4C(=O)NC(C(C)C)C(=O)N5CCCC5C(=O)N(C)CC(=O)N(C)C(C(C)C)C(=O)OC4C)c3nc-2c(C(=O)NC2C(=O)NC(C(C)C)C(=O)N3CCCC3C(=O)N(C)CC(=O)N(C)C(C(C)C)C(=O)OC2C)c(N)c1=O (centres undefined) (I: TVP[Sar][NMeV] / II: TVP[Sar][NMeV]; ester I:1-I:C, II:1-II:C; linker I:N-II:N via Actinocin(9to1); configuration not given here) | -3.66
CCCCC(=O)O[C@]1(C(=O)CO)[C@@H](C)C[C@H]2[C@@H]3CCC4=CC(=O)C=C[C@]4(C)[C@@]3(F)[C@@H](O)C[C@@]21C | 0.664
Cc1noc(-c2ccc(CSCCC(=O)O)cc2)c1NC(=O)OC(C)c1ccccc1Cl (centres undefined) | 0.402
CCN1CCN(C(=O)N[C@H](C(=O)N[C@@H]2C(=O)N3C(C(=O)O)=C(CSc4nnnn4C)CS[C@@H]23)c2ccc(O)cc2)C(=O)C1=O | 2.48

SMILES | z-score
COc1cc(OC)c(NC(=O)Nc2cc(C)on2)cc1Cl | 0.616
NC(=O)c1cccc(-c2cccc(OC(=O)NC3CCCCC3)c2)c1 | 0.744
Nc1cccc2c1C(=O)N(C1CCC(=O)NC1=O)C2=O (centres undefined) | -0.491
C=C(C)[C@@H]1CC[C@]2(C)CC[C@]3(C)[C@H](CC[C@@H]4[C@@]5(C)CC[C@H](O)C(C)(C)[C@H]5CC[C@]43C)[C@@H]12 | 0.295
C[C@H]1COc2c(N3CCN(C)CC3)c(F)cc3c(=O)c(C(=O)O)cn1c23 | 1.39
CC(=O)O[C@H]1C[C@@H]2CC[C@H]3[C@H]4C[C@H]([N+]5(C)CCCCC5)[C@@H](OC(C)=O)[C@@]4(C)CC[C@@H]3[C@@]2(C)C[C@H]1[N+]1(C)CCCCC1 | -1.4
CN1[C@H]2CC(OC(=O)[C@@H](CO)c3ccccc3)C[C@H]1[C@H]1O[C@H]12 (some centres undefined) | 0.977
C[C@]12C=CC(=O)N[C@@H]1CC[C@H]1[C@H]3CC[C@@H](C(=O)Nc4cc(C(F)(F)F)ccc4C(F)(F)F)[C@@]3(C)CC[C@@H]12 | 0.116
O=C1NC(O)CCN1[C@@H]1O[C@H](CO)[C@H](O)[C@H]1O (some centres undefined) | 0.58
C[C@H](CCC(=O)O)[C@H]1CC[C@H]2[C@@H]3[C@H](O)C[C@@H]4C[C@H](O)CC[C@]4(C)[C@@H]3CC[C@]12C | 0.171
NC(=O)c1ncn([C@@H]2O[C@H](CO)[C@@H](O)[C@@H]2O)c1O | 0.0692
O=C(CN1C(=O)C2(CCCC2)NC[C@H]1c1cc(F)cc(F)c1)Nc1ccc2c(c1)C[C@@]1(C2)C(=O)Nc2ncccc21 | 1.18
C[C@H](CCC(=O)O)[C@H]1CCC2C3C[C@H](O)[C@@H]4C[C@H](O)CC[C@]4(C)C3CC[C@@]21C (some centres undefined) | 0.00817
C[C@H](O)[C@@H]1C(=O)N2C(C(=O)O)=C(S[C@@H]3CN[C@H](CNS(N)(=O)=O)C3)[C@@H](C)[C@@H]12 | -1.41
OCCN1C[C@H](O)[C@@H](O)[C@H](O)[C@@H]1CO | 1.03
COc1cc(C)c(C=CC(C)=CC=CC(C)=CC(=O)O)c(C)c1C | 1.02
CCC[C@H]1C[C@H](C(=O)N[C@@H]([C@@H]2O[C@@H](SC)[C@@H](O)[C@@H](O)[C@@H]2O)[C@H](C)Cl)N(C)C1 | -0.0561
Cc1ccc(O)c(C(CCN(C(C)C)C(C)C)c2ccccc2)c1 (centres undefined) | 0.77
C[C@@]12C[C@@]3(O)O[C@@H](O1)[C@]1(COC(=O)c4ccccc4)[C@@H]3C[C@@]12O[C@@H]1O[C@H](CO)[C@@H](O)[C@H](O)[C@@H]1O | -0.0246
